The values below come from PubChem BioAssay (NCI).

Some test systems named below: DU-145 prostate; K-562 leukemia; MALME-3M melanoma; MDA-MB-231 breast; RXF 393 renal; SF-268 CNS; SF-295 CNS; SF-539 CNS; UACC-257 melanoma; M14 melanoma.
Assay in all cases: NCI-60 one-dose screen, 48 h (100 = growth as untreated, 0 = no growth, -100 = all killed)
What all share (details): 10 µM unless noted

Compounds without any hit were thinned out: in the full panel of roughly 83,000, 20% have a hit.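 Interpretation: 100, growth as untreated; towards 0, rising growth inhibition; 0, no net growth; 0 to -100, cell death. Compounds scoring below 10 were considered active.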 Values without a mark were called inactive. Activity calls are given as the source filed them.

Consider `CCOC(=O)/C=C/c1cc2cc(-c3csc4ccccc34)ccc2[nH]1`, for which the growth in the experiment on DU-145 prostate was 89.5%; with K-562 leukemia it was 25.4%; in the experiment with MALME-3M melanoma, 76.9%; with MDA-MB-231 breast it was 56.9%; with RXF 393 renal, 83.4%; in the experiment on SF-268 CNS, 74.8%. In addition, the growth with SF-295 CNS is 64.6%; in the experiment on SF-539 CNS, 77.6%; in the experiment on UACC-257 melanoma, 69.5%; in the experiment with M14 melanoma it was 68.1%.
As for `CCN(CC)S(=O)(=O)c1cccc(-c2ccc3c(NC(=O)C4CC4)n[nH]c3c2)c1`, the growth was 25.4% [6.25 µM] in the experiment with DU-145 prostate; 9.65% [6.25 µM] (active) with K-562 leukemia; 21.1% [6.25 µM] in the experiment on MALME-3M melanoma; 38.5% [6.25 µM] in the experiment with MDA-MB-231 breast; -11.7% [6.25 µM] (active) in the experiment with RXF 393 renal; 35.8% [6.25 µM] in the experiment on SF-268 CNS. For the same compound, the growth with SF-295 CNS is 5.94% [6.25 µM] (active); in the experiment with SF-539 CNS, -2.68% [6.25 µM] (active); with UACC-257 melanoma, 21.5% [6.25 µM]; in the experiment on M14 melanoma, 8.28% [6.25 µM] (active).
In the case of `COC(=O)c1c2c(c(C)[n+]([O-])c1C)C(=O)C(NCc1ccc(F)cc1)=CC2=O`, the growth is 42.5% with DU-145 prostate; 9.12% (active) in the experiment on K-562 leukemia; -95.7% (active) in the experiment on MALME-3M melanoma; 1.94% (active) in the experiment with MDA-MB-231 breast; 56.9% in the experiment on RXF 393 renal; 23% in the experiment with SF-268 CNS. Moreover, the growth was 69.1% in the experiment with SF-295 CNS, 0.757% (active) in the experiment on SF-539 CNS, -36.8% (active) in the experiment on UACC-257 melanoma and 2.89% (active) in the experiment on M14 melanoma.
Take `COC(=O)[C@]12CC[C@@H](C)[C@H](C)[C@@H]1C1=CC[C@@H]3[C@@]4(C)C(C=O)=C[C@@](C)(COC(=O)c5ccco5)C4=CC[C@@]3(C)[C@]1(C)CC2`: the growth was 10.7% in the experiment on DU-145 prostate; 11.1% in the experiment with K-562 leukemia; -43.5% (active) in the experiment with MALME-3M melanoma; -8.21% (active) in the experiment with MDA-MB-231 breast; -56.3% (active) in the experiment with RXF 393 renal; -10.9% (active) with SF-268 CNS. Also, the growth in the experiment with SF-295 CNS is 11.7%; in the experiment with SF-539 CNS, -15.3% (active); in the experiment on UACC-257 melanoma, -34.6% (active); with M14 melanoma it was -33.9% (active).
Regarding `CS(=O)(=O)c1ccc(Nc2nc(N[C@H]3CCCC[C@H]3N)nc3cc[nH]c(=O)c23)cc1`, the growth is 14.4% with DU-145 prostate; 10.9% in the experiment with K-562 leukemia; -31.9% (active) with MALME-3M melanoma; -12.9% (active) in the experiment on MDA-MB-231 breast; -54.7% (active) in the experiment on RXF 393 renal; -22.8% (active) with SF-268 CNS. The growth is 31.4% in the experiment on SF-295 CNS, -11.8% (active) in the experiment on SF-539 CNS, -5.02% (active) with UACC-257 melanoma and 43.5% in the experiment with M14 melanoma.
As for `NC(=O)c1ccc[n+](Cc2ccc(Cl)cc2Cl)c1`, the growth is 111% with DU-145 prostate; 92.9% in the experiment on K-562 leukemia; 100% with MALME-3M melanoma; 103% with MDA-MB-231 breast; 118% in the experiment on RXF 393 renal; 103% in the experiment with SF-268 CNS. In addition, the growth in the experiment on SF-295 CNS is 111%; in the experiment with SF-539 CNS, 105%; in the experiment with UACC-257 melanoma it was 72%; in the experiment on M14 melanoma, 94.5%.
As to `CC(=O)O[C@]1(C(C)=O)CCC2C3C[C@H](C)C4=CC(=O)CC[C@]4(C)C3CC[C@@]21C` (stereo not given in full), the growth is 117% with DU-145 prostate; 96% with K-562 leukemia; 82.8% in the experiment with MALME-3M melanoma; 71% in the experiment with MDA-MB-231 breast; 119% with RXF 393 renal; 108% in the experiment on SF-268 CNS. The growth in the experiment with SF-295 CNS was 95.7%; in the experiment with SF-539 CNS it was 94.1%; in the experiment on UACC-257 melanoma, 107%; in the experiment with M14 melanoma it was 89%.
Turning to `Cc1ccc(S(=O)(=O)n2cc(CNc3ccc(N4CCOCC4=O)cc3)c3ccccc32)cc1`, the growth in the experiment on DU-145 prostate is 67.6%; in the experiment on K-562 leukemia, 82.4%; in the experiment with MALME-3M melanoma it was 62.9%; in the experiment with MDA-MB-231 breast it was 87.8%; with RXF 393 renal, -8.02% (active); in the experiment with SF-268 CNS, 89.4%. Also, the growth was 88.7% in the experiment on SF-295 CNS, 96.8% in the experiment on SF-539 CNS, 86.6% in the experiment on UACC-257 melanoma and 93.3% with M14 melanoma.
In the case of `N#Cc1c(N)nc2c(C#N)c(NC(=O)c3ccccc3)nn2c1-c1ccccc1`, the growth in the experiment with DU-145 prostate was 102%; in the experiment with K-562 leukemia, 73.1%; in the experiment on MALME-3M melanoma, 102%; in the experiment on MDA-MB-231 breast it was 84.3%; in the experiment with RXF 393 renal, 83.5%; in the experiment on SF-268 CNS it was 86.2%. Also, the growth in the experiment on SF-295 CNS was 90%; with SF-539 CNS, 94.2%; in the experiment on UACC-257 melanoma, 105%; in the experiment on M14 melanoma, 87.3%.
As to `Nc1n[nH]c2cc(F)c([C@@H]3Nc4c(F)cc5[nH]ncc5c4[C@H]4C5CCC(C5)[C@@H]34)cc12` (stereo not given in full), the growth in the experiment on DU-145 prostate was -0.222% (active); in the experiment on K-562 leukemia, 11.6%; in the experiment with MALME-3M melanoma, 46.3%; in the experiment with MDA-MB-231 breast, 15.5%; in the experiment on RXF 393 renal, 41.3%; with SF-268 CNS it was 10.5%. Moreover, the growth in the experiment with SF-295 CNS was 15%; in the experiment with SF-539 CNS, 4.53% (active); in the experiment on UACC-257 melanoma it was 72.4%; in the experiment on M14 melanoma it was 21.2%.
